The record followed here is PubChem BioAssay AID734 (The Scripps Research Institute Molecular Screening Center, 2007).

The whole screen tested about 5,100 compounds, of which fewer than 10 were called active. The list is a sample of the results. Unmarked numbers belong to inactive results.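 The calls were made as follows: active = inhibition above the mean inhibition over all tested compounds plus 3 SD (cut at about 75% in these data); inactive = the rest.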

For this test, the target named is Collagenase 3 (Homo sapiens) (UniProt P45452). In words: MMP13 inhibitors among fluorescent compounds, confirmation, biochemical, possible fluorescent artifacts, delta fluorescence (AID 734).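 Also: 0% = DMSO only wells and 100% = 8 µM reference MMP13 inhibitor.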 The settings on record: MMP13 fTHP FRET cleavage, delta fluorescence 4 h; active compounds read high;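 each compound tested at 4 µM nominal in triplicate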.
As a reminder, the inhibition is the relative decrease from the control value, in per cent. Consider `Cc1ccc(-c2cc(C(=O)N3CCOCC3)c3ccccc3n2)cc1`, for which the inhibition is 7.4%. The same measure for `COc1ccc(OC)c(-c2cc(C(=O)NCc3ccco3)no2)c1`: 12%; for `CC1(C)CC(=O)C(C=Nc2ccccc2C(=O)O)=C(O)C1`: 3.67%; for `CN(C)CCCN1C(=O)c2oc3ccc(F)cc3c(=O)c2C1c1cccnc1` (stereo unspecified): 5.18%.

On to `Fc1cccc2sc(Nc3nnc(-c4ccco4)o3)nc12`, for which the inhibition was 0.58%. As for `Cc1ccc2c(c1)-c1cc(C)nn1C(c1ccc3c(c1)OCO3)N2` (stereo unspecified), the figure is 6.53%; as for `CN1CC=C2C(C#N)=C(N)C(C#N)(C#N)C(CCc3ccccc3)C2C1` (stereo unspecified), 5.88%.

In the case of `CC1(C)Cc2c(C#N)c(N3CCN(C(=O)c4ccco4)CC3)nc(Cc3ccccc3)c2CO1`, the inhibition is -9.09%. The same measure for `COCCCNC(=O)CSC1=Nc2ccccc2C2=NC(CC(=O)NCc3ccccc3)C(=O)N12` (stereo unspecified): 0.89%; for `Cc1cc(N2CCC(C)CC2)nc2ccc(N3C(=O)CCC3=O)cc12`: 4.49%; for `COc1cc(OC)cc(-c2nnc(Nc3nc4c(F)cccc4s3)o2)c1`: 95.7% (active). The same measure for `Cc1cc(-c2ccccc2)nn1-c1nc2c(c(=O)[nH]c(=O)n2C)n1C`: 6.56%. As for `COC(=O)c1cc2c(C)nn(-c3ccccc3)c2s1`, the figure is 5.12%. `CCCCNC(=O)CC1Nc2ccccc2NC1=O` (stereo unspecified): the inhibition was 4.58%.

Turning to `CCOc1ccc2[nH]c(=O)c(C(c3nnnn3Cc3ccco3)N3CCC(C)CC3)cc2c1` (stereo unspecified), the inhibition is 8.93%. As for `Fc1cccc2sc(Nc3nnc(-c4ccccc4)o3)nc12`, the figure is 74.7% (active); as for `Nc1nc2n(n1)C(c1ccco1)CC(c1ccc(F)cc1)N2` (stereo unspecified), 1.34%. As for `CCn1c(=O)c(C(C)=O)nc2ccccc21`, the figure is 7.87%; as for `COc1ccc(-c2ccc(-c3noc(-c4ccccc4)n3)c(OC)n2)cc1`, 5.4%; as for `Cc1oc(C(C)(C)C)cc1C(=O)Nc1ccc(C(=O)O)cc1`, 4.23%.

Consider `CCOc1ccc(C2C(C(=O)OC)=CN(CCOC)C=C2C(=O)OC)cc1`, for which the inhibition is -14.5%.

On to `O=C(c1ccc(Br)o1)N1CCN(Cc2ccc3c(c2)OCO3)CC1`, for which the inhibition is 3.6%. For the compound `CCOC(=O)c1sc(C)c(C(N)=O)c1NC1=NCCCCC1`, the inhibition is 2.74%. Take `O=S(=O)(Nc1ccc(-c2nc3cccnc3s2)cc1)c1cccs1`: the inhibition is 198% (active). As for `Cc1onc(-c2ccccc2)c1C(=O)Nc1nnc(-c2ccncc2)s1`, the figure is -3.75%. As for `N#Cc1nc(-c2cccs2)oc1N1CCOCC1`, the figure is -82.1%; as for `CCOC(=O)Cc1c(C)nc2c(-c3ccc(Cl)cc3)c[nH]n2c1=O`, 17.8%. Turning to `N#Cc1cc2c(nc1SCC(=O)Nc1nccs1)CCCCC2`, the inhibition was -11%. The same measure for `COc1ccc(C2C=C(C)Nc3nc(SC)nn32)cc1` (stereo unspecified): -11.2%; for `CCOC(=O)N1CCN(C(=O)c2cnn3c(C)c(Cc4ccc(C)cc4)c(C)nc23)CC1`: -3.34%; for `COc1cccc2sc(Nc3nnc(-c4cccs4)o3)nc12`: -71.9%. For the compound `CCOC(=O)c1cc(-c2cccs2)nc2onc(C)c12`, the inhibition is -44.4%. As for `CCOc1ccc(-c2cc(C(=O)NCCCN3CCN(CC)CC3)c3ccccc3n2)cc1`, the figure is -9.76%; as for `COC(=O)c1[nH]c2cccc(OC)c2c1NC(=O)CCN1CC(C)CC(C)C1` (stereo unspecified), -1.84%. The same measure for `Cn1c(=O)c2nc(-c3ccccc3)oc2c2ccccc21`: 6.54%; for `COC(=O)c1[nH]c2cccc(OC)c2c1NC(=O)CN1CCC(C(N)=O)(N2CCCCC2)CC1`: 5.66%; for `Cc1oc2c(CN3CCOCC3)c(O)ccc2c(=O)c1-c1ccc(Br)cc1`: 6.41%. Take `N=C1C(c2nc3ccccc3c(=O)[nH]2)=C(O)CN1CCc1ccccc1`: the inhibition is -5.72%. Regarding `COC(=O)c1[nH]c2ccc(C)cc2c1NC(=O)CN1CCN(Cc2ccccc2)CC1`, the inhibition was 5.26%. As for `c1nc2sc3c(c2c2nnnn12)CCCC3`, the inhibition is 2.51%. The same measure for `COc1nc(-c2ccc(C)cc2)ccc1-c1noc(-c2ccco2)n1`: -3.29%. In the case of `O=C(CCSc1nnc2ccccn12)Nc1ccc(F)cc1`, the inhibition is 3%. For the compound `CCOC(=O)c1oc2cccc(OC(C)=O)c2c1C`, the inhibition is 8.37%. Turning to `c1ccc(-n2nc3c(ccc4cnnc43)[nH]2)cc1`, the inhibition was -1.01%. The same measure for `COc1cc(OC)cc(-c2cc3nc(C)c(CCC(=O)NC(C)CCc4ccco4)c(C)n3n2)c1` (stereo unspecified): -0.26%. As for `CC1CCCC(C)N1C(=O)CSc1nnc(-c2c[nH]c3ccccc23)o1` (stereo unspecified), the figure is 5.55%. As to `O=C(Nc1ccon1)c1cnc2sccn2c1=O`, the inhibition is 3.24%. For the compound `Cc1ccc(-n2ncc3c(=O)n(CC(=O)NCc4ccco4)cnc32)cc1C`, the inhibition was 5.2%. As for `Cc1nc2c(C(=O)O)cnn2c(C)c1Cc1ccccc1F`, the inhibition was 5.94%. For the compound `CCCc1cc(=O)oc2cc(C)c3c(C)coc3c12`, the inhibition is -8.56%. Consider `CS(=O)(=O)N1CCc2cc(C(=O)N3CCOCC3)ccc21`, for which the inhibition is 5.36%. As to `CCOc1ccc(C2CC(c3cccc(Cl)c3)n3nc(N)nc3N2)cc1` (stereo unspecified), the inhibition was 4.79%. The same measure for `CCN1c2ccccc2-c2nc3ccccc3n2C1c1ccncc1` (stereo unspecified): 2.69%; for `O=C(NCc1cccnc1)c1cnn2ccccc12`: 3.72%; for `c1ccc(-n2nnnc2SCc2cn3cccnc3n2)cc1`: 9.28%. `CC(C)NCC(O)Cn1c2c(c3ccccc31)CCc1c-2cnn1-c1ccccc1` (stereo unspecified): the inhibition is 6.63%. With `COc1cccc2sc(Nc3nnc(-c4ccccc4Cl)o3)nc12`, the inhibition was 3.62%. Regarding `COC(=O)c1nn(-c2ccc(-c3ccccc3)cc2)cc1O`, the inhibition is -1.13%. Take `O=C(CC1Nc2ccccc2NC1=O)NC1CCCCC1` (stereo unspecified): the inhibition was 4.1%. As for `COc1ccc(-c2cn3c(C)c(C(=O)Nc4cc(NC(C)=O)ccc4OC)sc3n2)cc1`, the figure is 14.3%.

Turning to `O=S(=O)(c1cccc(-c2cn3cc(Cl)ccc3n2)c1)N1CCOCC1`, the inhibition is 4.43%.
